Where “and” joins values, the source holds several entries; their conditions need not be identical. Identical values can stand only once. The panel holds about 79,000 compounds, 15% with a hit somewhere; the sample as a whole holds those more often. Some structures have more than one record in an assay (separate samples or runs), and their calls can disagree. Calls of active or inactive are those of the source. Cut-off read from the data, not from the text of the source: active = growth inhibition above about 70%; inactive = the rest.

The test is described as follows: NCI Yeast Anticancer Drug Screen. Data for the mlh1 rad18 strain (AID 175). The note with it: S. cerevisiae mlh1 rad18 strain growth inhibition; at 50.0 µM (retest, dose inferred, filed as 5.0); stronger effect = higher value. The essentials:
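Compound-treated yeast growth, normalised to vehicle controls. Strain bears defined DNA repair mutations.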
As to `Oc1c(Cl)cc(Cl)cc1Cc1cc(Cl)cc(Cl)c1O`, the growth inhibition is 98% (active). As to `COc1cc(OC)c(OC)cc1/C=C\c1ccnc2ccccc12`, the growth inhibition was 83% (active). Under `CC(C)C1=CC23CCC4C(C)(C(=O)O)CCCC4(C)C2CC1C1C(=O)OC(=O)C13` (stereo not drawn) stands 99% (active). As for `CN(C)c1nc(N)c(C#N)c(C#N)c1C#N`, the figure is 85% (active); as for `C/C(=N\NC(=S)N1CCN(c2ccccn2)CC1)c1nccs1`, 99% (active).

With `CCCCCCCCCCCCCCCCCCOCC(COP(=O)([O-])OCC[N+](C)(C)C)OC` (stereo not drawn), the growth inhibition is -88% (inactive).

Consider `COc1ccc2nc(C)cc(NCCCCCCCCCNc3cc(C)nc4ccc(OC)cc34)c2c1`, for which the growth inhibition was 93% (active). Take `CC1CC[P+](c2ccccc2)(c2ccccc2)c2c1ccc1ccccc21` (stereo not drawn): the growth inhibition is 97% (active). Under `CC(C)C1=C(O)C2=C(C(=O)C1=O)C1(C)CCCC(C)(C)C1CC2O` (stereo not drawn) stands 98% (active); under `CC(=O)[O-].[O-]c1c(Cl)cc(Cl)cc1/C=N/Nc1ccccn1.[Zn+2]`, 93% (active). As to `O=C(c1ccccc1)C(c1ccccc1)C(O)c1ccc([N+](=O)[O-])cc1` (stereo not drawn), the growth inhibition was 95% (active) and 99% (active).

For the compound `Clc1nc(Cl)c(Cl)c(Cl)n1`, the growth inhibition is 98% (active). For the compound `COc1cccc2c1C(=O)c1c(O)c3c(c(O)c1C2=O)C[C@@](O)(C(C)=O)C[C@@H]3OC1CC(N(C)C)C(O)C(C)O1` (stereo partly drawn), the growth inhibition was 97% (active). Under `CN1C(c2ccccc2)CC(=NOCc2ccccc2)CC1c1ccccc1` (stereo not drawn) stands 96% (active); under `Cc1ccc(NCCN(C)C)c2c(=O)c3cc(O)ccc3sc12`, 99% (active); under `N#CC1(C2SCCS2=O)C2=C(C(=O)c3ccccc3C2=O)N2CCCC21` (stereo not drawn), 67% (inactive). As for `CCN(CC)CCC(=O)/C=C/c1ccccc1`, the growth inhibition is 99% (active). As for `CC1(O)Cc2c(O)c3c(c(O)c2CC1O)C(=O)C=CC3=O` (stereo not drawn), the figure is 70% (active). As to `Cc1ccc2c(c1)C1(C)OC(C=CC1=O)O2` (stereo not drawn), the growth inhibition is 99% (active).

With `Fc1cccc(CSC(=S)Nc2ccc(F)c(F)c2)c1`, the growth inhibition is 99% (active). Under `CCN(CCO)CCNc1ccc(C)c2sc3ccccc3c(=O)c12` stands 98% (active). For the compound `Cc1n(-c2ccccc2)c2c([n+]1Cc1ccc([N+](=O)[O-])cc1)C(=O)c1ccccc1C2=O`, the growth inhibition was 96% (active). Under `CC(=O)OC1COC(n2c(N)c(C#N)c(-c3ccccc3)c(C#N)c2=S)C(OC(C)=O)C1OC(C)=O` (stereo not drawn) stands 8% (inactive) and 73% (active); under `O=c1[nH]c2cc([N+](=O)[O-])ccc2nc1/C=C(\O)c1ccc([N+](=O)[O-])cc1`, 77% (active); under `Cc1n(Cc2ccccc2)c2c([n+]1C)C(=O)c1ccccc1C2=O`, 97% (active).

On to `CS(=O)(=O)OCCN(CCOS(C)(=O)=O)c1ccc(C=Nc2ccc(-c3csc(Cc4ccccc4)n3)cc2)c(Cl)c1`, for which the growth inhibition is 94% (active). On to `CCCCCCCCCCS(=O)CC(CO)NC(=O)/C=C/c1c(C)[nH]c(=O)[nH]c1=O` (stereo not drawn), for which the growth inhibition was 92% (active).

For `C/C(=N\O)c1cc(Br)cc([N+](=O)[O-])c1O`, the growth inhibition was 25% (inactive). Under `COc1cc2c(c(OC)c1OC)-c1ccc(SC)c(=O)cc1C(NC(=O)c1ccccc1)CC2` (stereo not drawn) stands 70% (active); under `COc1cccc2c1C(=O)c1c(O)c3c(c(O)c1C2=O)C[C@@](O)(C(C)=O)C[C@@H]3OC1CC(O)C(O)C(C)O1` (stereo partly drawn), 93% (active).

With `CCCCCCCc1c(Cl)nc(Cl)nc1Cl`, the growth inhibition was 96% (active). With `O=C1/C(=C/c2ccc(Cl)cc2)CNC/C1=C\c1ccc(Cl)cc1`, the growth inhibition is 75% (active) and 88% (active). Under `O=C1C(Cl)=C(N2CCN(C3=C(Cl)C(=O)c4ccccc4C3=O)CC2)C(=O)c2ccccc21` stands 98% (active); under `O=C1c2ccccc2-n2c1nc1ccccc1c2=O`, 62% (inactive). Under `Nc1ccc(Cn2ccc3c4c(N)nc(N)nc4ccc32)cc1` stands 87% (active).

As for `Nc1nc(N)c2c(Cl)c(CNc3ccc(Cl)c(Cl)c3)ccc2n1`, the growth inhibition is 98% (active). Consider `Cc1cc(NCCCCCCCNc2cc(C)nc3cc([N+](=O)[O-])ccc23)c2ccc([N+](=O)[O-])cc2n1`, for which the growth inhibition was 88% (active).

On to `CCCCCCCCCCCCCCCCCC(=O)NCCO`, for which the growth inhibition is -8% (inactive).

The record behind these values is PubChem BioAssay (NCI).
